From the supplement of paper PMC7156485
± gives the standard deviation of the averaged measurements.

Assays:
Settings in all cases: concentration: 10 µM; 24 h
HCC1569 [1] = assay: cell number relative to DMSO (% of DMSO); higher = more cells (less growth inhibition / toxicity)
Outline: (§1)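 H1.0 nuclear intensity or cell number is expressed as percent of the plate control, with the median of replicates taken. HCC1569 and TDF cells were treated with compounds at 10 µM for 24 h at 37 °C, in triplicate, then fixed and immunostained for H1.0 with DAPI as a nuclear stain. HCC1569 values were smoothed to correct for positional effects.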

TDF [2] = assay: as above
Outline: as §1

TDF [3] = assay: H1.0 immunofluorescence intensity relative to DMSO (% of DMSO); higher = stronger H1.0 induction, active = 120 or more
Outline: as §1

HCC1569 [4] = assay: H1.0 immunofluorescence intensity relative to DMSO (% of DMSO); higher = stronger H1.0 induction, active = 140 or more
Outline: as §1
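For H1.0 immunofluorescence intensity relative to DMSO in this document: TDF is a line of transformed human dermal fibroblasts of mesenchymal origin.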
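For cell number relative to DMSO in this document: TDF denotes transformed human dermal fibroblasts of mesenchymal origin.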

Row | SMILES | cell number (HCC1569 [1]) | cell number (TDF [2]) | H1.0 immunofluorescence intensity (TDF [3]) | H1.0 immunofluorescence intensity (HCC1569 [4])
1 | COc1cc(C(O)C(=O)O)ccc1O (racemic) | 105 | 109 | 89.5 (inactive) | 91.2 (inactive)
2 | COC(=O)/C=C/c1cccc(N(Cc2ccc(-c3ccc(N(C)C)cc3)cc2)C(=O)C2CCCCC2)c1 | 91.5 | 95.9 | 90.7 (inactive) | 106 (inactive)
3 | CC12CC3CC(C)(C1)CC(N)(C3)C2.Cl [Memantine.HCl] | 94.8 | 102 | 90.8 (inactive) | 100 (inactive)
4 | CCCCCCCCCCOCCC(=O)O [4-Oxatetradecanoic acid] | 102 | 110 | 95.6 (inactive) | 103 (inactive)
5 | CCn1cc(C(=O)O)c(=O)c2cc(F)c(N3CCN(C)CC3)cc21.CS(=O)(=O)O.O.O [Pefloxacine mesylate dihydrate] | 103 | 111 | 96.4 (inactive) | 109 (inactive)
6 | Cc1cc2ncc(-c3ccccc3)nc2cc1C | 100 | 97.9 | 96 (inactive) | 112 (inactive)
7 | O=C1CCc2c(ccc3ccccc23)O1 [1,2-dihydro-3H-benzo[f]chromen-3-one] | 103 | 101 | 95.1 (inactive) | 92.7 (inactive)
8 | NC(=O)c1cccc(NC(=O)/C=C/c2c[nH]c3ccccc23)c1 [(E)-3-(3-(1H-indol-3-yl)acrylamido)benzamide] | 97.9 | 103 | 88 (inactive) | 118 (inactive)
9 | COc1ccc(C(=O)NCc2cccnc2)cc1C(=O)NCc1cccnc1 [Picotamide] | 102.3 ± 0.66 | 103 ± 5.2 | 93.6 (inactive) | 103 (inactive)
10 | OCC1=CC(O)C2C=COC(OC3OC(CO)C(O)C(O)C3O)C12 (configuration not stated) [Aucubin] | 99.6 | 107 | 99.8 (inactive) | 85 (inactive)
11 | COc1cc2c3cc1Oc1c(OC)c(OC)cc4c1C(Cc1ccc(OC(=O)c5ccc([N+](=O)[O-])cc5)c(c1)Oc1ccc(cc1)CC3N(C)CC2)N(C)CC4 (configuration not stated) [E6 Berbamine] | 90.2 | 95.2 | 98.8 (inactive) | 97.7 (inactive)
12 | CCCCS(=N)(=O)CCC(N)C(=O)O (racemic) [DL-Buthionine-[S,R]-sulfoximine] | 102 | 102 | 97.8 (inactive) | 99.9 (inactive)
13 | Cc1c(C)c2c(c(C)c1O)CCC(C)(C(=O)O)O2 (configuration not stated) [Trolox] | 101 | 101 | 94.4 (inactive) | 91.3 (inactive)
14 | C=CCSC[C@H](N)C(=O)O [(2R)-3-(allylsulfanyl)-2-aminopropanoic acid] | 103 | 95.1 | 88.7 (inactive) | 90.1 (inactive)
15 | OCCOc1ccc(/C(=C(/CCCl)c2ccccc2)c2ccccc2)cc1 [2-{4-[(1Z)-4-chloro-1,2-diphenyl-1-butenyl]phenoxy}ethanol] | 101 | 96.7 | 100 (inactive) | 96.6 (inactive)
16 | C[C@@H](c1nc(-c2ccc(C#N)cc2)cs1)[C@](O)(Cn1cncn1)c1ccc(F)cc1F | 83.5 | 95 | 111 (inactive) | 129 (inactive)
17 | COc1ccc2cc(C(C)C(=O)O)ccc2c1 (configuration not stated) [Naproxen] | 99.9 | 83.8 | 98.1 (inactive) | 109 (inactive)
18 | O=C(NC(Cc1ccccc1)C(=O)CCl)OCc1ccccc1 [Z-L-Phe chloromethyl ketone] | 54.9 | 52.5 | 120 (inactive) | 116 (inactive)
19 | CSc1nc(N)c2ncn(C3OC(COP(=O)([O-])OP(=O)([O-])[O-])C(O)C3O)c2n1.[Na+].[Na+].[Na+] (configuration not stated) [2-Methylthioadenosine diphosphate trisodium] | 99.9 | 92.9 | 99.2 (inactive) | 89.7 (inactive)
20 | COc1ccc(-n2c(SCC#N)nc3sc4c(c3c2=O)CCCC4)cc1 | 91.9 | 92.5 | 86.3 (inactive) | 108 (inactive)
21 | CCCCCCCCCCCCCCC(O)C(O)C(CO)NC(C)=O (configuration not stated) [C2 Phytoceramide] | 79.1 | 86.5 | 110 (inactive) | 101 (inactive)
22 | O=C(O)c1cc(=O)cc(C(=O)O)[nH]1 [Chelidamic acid] | 98.8 | 109 | 90 (inactive) | 96.3 (inactive)
23 | C#C[C@@]1(OC(C)=O)CC[C@H]2[C@@H]3CCC4=CC(=O)CC[C@@H]4[C@H]3CC[C@@]21C [(17beta)-17-ethynyl-3-oxoestr-4-en-17-yl acetate] | 90.4 | 96.8 | 95.5 (inactive) | 121 (inactive)
